Assay outcomes: PubChem, National Center for Advancing Translational Sciences (NCATS)
Rows were chosen to be rich in hits. Some 2.4% of all compounds tested hit in one or more screens of this group.
WRN inhibitor – qHTS for Inhibitors of WRN Helicase; WRN helicase unwinding, fluorescent forked duplex, kinetic; Potency, µM (highest dose often 114 µM), inactives show at the highest dose activity change, negative = inhibition, most hits filed as inhibitors; 360,000 tested, 0.46% active; note: potency is the fitted concentration of half-maximal effect; % is set by controls: 0 for no effect and ±100 for the full control effect; nearly all actives have a fitted effect of over 55% in size
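Enzyme (20 nM final) and test compound sit together 15 min at room temperature before substrate addition. Substrate is a single-forked duplex oligonucleotide (100 nM) labelled with fluorophore and quencher, with 2 mM ATP; helicase unwinding raises red fluorescence, read kinetically.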
POLB inh – qHTS Assay for Inhibitors of DNA Polymerase Beta; Pol beta primer extension/strand displacement, fluorescence kinetic; Potency, µM (highest dose often 114 µM), without a hit: at the top dose activity change, negative = inhibition, most hits filed as inhibitors; 340,000 tested, 1.3% active; note: potency is the fitted concentration of half-maximal effect; % is set by controls: 0 for no effect and ±100 for the full control effect
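Reaction started by 50 nM substrate onto compound-treated Pol beta (10 nM, 15 min preincubation, room temperature); plates read at 0 min and 10 min. Normalized concentration-effect data fitted by four-parameter Hill equation.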
Pol eta inh-1 – qHTS for Inhibitors of Polymerase Eta. DNA polymerase eta (Homo sapiens), Q9Y253. recombinant Pol eta, fluorescent DNA replication assay. Potency, µM (top dose mostly 114 µM), without a hit: at the top dose activity change, negative = inhibition, hits mostly inhibitors. 390,000 tested, 1.2% active; note: potency is the fitted concentration of half-maximal effect; % is set by controls: 0 for no effect and ±100 for the full control effect
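Fluorescent replication assay: 50 nM final substrate added after a 15 min room-temperature compound preincubation with 10 nM enzyme. Signal taken at 0 min and again at 10 min.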
Pol iota inh – qHTS for Inhibitors of Polymerase Iota | Pol iota fluorescent replication assay, 10 min | AID 588590, 2011 | DNA polymerase iota (Homo sapiens), Q9UNA4 | 390,000 tested, 1% active | Potency, µM (titrated, usually from 115 µM), without a hit: at the top dose activity, negative = inhibition, usual class: inhibitors; note: potency is the fitted concentration of half-maximal effect
Target sequence (Q9UNA4 whole entry, looked up): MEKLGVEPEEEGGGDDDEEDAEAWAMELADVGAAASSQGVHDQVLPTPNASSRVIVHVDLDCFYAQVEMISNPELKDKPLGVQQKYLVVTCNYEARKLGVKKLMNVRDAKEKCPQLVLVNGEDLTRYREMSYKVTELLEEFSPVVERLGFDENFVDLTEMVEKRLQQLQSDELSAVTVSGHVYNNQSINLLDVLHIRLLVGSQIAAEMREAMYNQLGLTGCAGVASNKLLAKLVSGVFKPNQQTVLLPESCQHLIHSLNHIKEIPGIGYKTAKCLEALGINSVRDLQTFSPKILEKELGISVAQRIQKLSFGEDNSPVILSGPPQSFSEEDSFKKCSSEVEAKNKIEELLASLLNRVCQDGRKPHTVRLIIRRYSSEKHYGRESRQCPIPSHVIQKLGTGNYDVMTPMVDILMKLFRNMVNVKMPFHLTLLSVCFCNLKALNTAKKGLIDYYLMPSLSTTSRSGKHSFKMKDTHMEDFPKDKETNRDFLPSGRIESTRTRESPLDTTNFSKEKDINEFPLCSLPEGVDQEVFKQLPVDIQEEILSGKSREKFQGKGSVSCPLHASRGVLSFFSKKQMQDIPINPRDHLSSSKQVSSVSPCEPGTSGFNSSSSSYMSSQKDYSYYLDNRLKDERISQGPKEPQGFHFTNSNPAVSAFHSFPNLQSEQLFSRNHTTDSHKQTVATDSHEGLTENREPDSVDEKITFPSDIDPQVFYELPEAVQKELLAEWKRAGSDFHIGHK
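Pol iota at 10 nM preincubated 15 min with compounds at room temperature; reaction started with fluorescent substrate, 50 nM final. Fluorescence read kinetically at 0 and 10 min; buffer-only wells as negative control.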
Pol kappa inh-1 – qHTS for Inhibitors of Polymerase Kappa. purified Pol kappa, fluorescent DNA synthesis assay, 10 min. Potency, µM (doses to about 107 µM), inactives show at the highest dose activity, negative = inhibition, usual class: inhibitors. 400,000 tested, 0.53% active. AID 588579, 2011. DNA polymerase kappa (Homo sapiens), Q9UBT6; note: potency is the fitted concentration of half-maximal effect; % is set by controls: 0 for no effect and ±100 for the full control effect
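Inhibition of 10 nM Pol kappa is measured by a fluorescent read-out at 0 and 10 min following addition of 50 nM substrate (final), with a 15-min room-temperature compound preincubation.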
FEN1 inhibitor – qHTS Assay for the Inhibitors of Human Flap endonuclease 1 (FEN1); P39748; Recombinant FEN1 flap cleavage, fluorescence, 15 min; Potency, µM (series often up to 114 µM), for inactives: at the highest dose activity change, negative = inhibition, hits mostly inhibitors; 390,000 tested, 0.35% active; note: potency is the fitted concentration of half-maximal effect; % is set by controls: 0 for no effect and ±100 for the full control effect; nearly all actives have a fitted effect of over 65% in size
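Read-out was taken twice, immediately and after 15 min, following addition of 50 nM substrate to 10 nM FEN1 that had sat with test compound for 15 min at room temperature. Curves came from a four-parameter Hill model.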
GALK confirm – Confirmation Assay for Inhibitors of Human Galactokinase (GALK); shares compounds with Pol eta inh-1; purified GALK, Kinase-Glo ATP depletion luminescence; Potency, µM (titrated, usually from 115 µM), without a hit: top-dose activity, negative = inhibition, actives largely listed as inhibitors; 150 tested, 70% active; AID 2015, 2009
GALK redox cs – Confirmatory Assay for Inhibitors of Human Galactokinase (GALK): Phenol-HRP redox assay counterscreen. Potency, µM (titrated, usually from 115 µM), for inactives: at the top dose activity change, negative = H2O2 signal, most hits filed as inhibitors. shares compounds with Pol eta inh-1. AID 2035, 2009. 150 tested, 40% active. Phenol red-HRP H2O2 redox cycling, absorbance 600 nm
HEK293 tox – Secondary Assay for Inhibitors of Human Galactokinase (GALK): HEK-293 Cell Viability Assay; shares compounds with Pol eta inh-1; 170 tested, 10% active; Potency, µM (highest dose often 46.1 µM), inactives show at the highest dose activity change, negative = cytotoxicity, actives largely listed as inhibitors; AID 2547, 2010; HEK-293 viability, ATP luminescence (CellTiter-Glo), 24/48 h; note: potency is the fitted concentration of half-maximal effect; % is set by controls: 0 for no effect and ±100 for the full control effect
Pol kappa inh-2 – qHTS for Inhibitors of Polymerase Kappa: Confirmatory Assay for Cherry-picked Compounds. Potency, µM, hits mostly inhibitors. purified Pol-kappa, fluorescent strand-displacement substrate. 920 tested, 76% active. shares compounds with Pol eta inh-1; note: potency is the fitted concentration of half-maximal effect
Pol eta inh-2 – qHTS for Inhibitors of Polymerase Eta: Confirmatory Assay for Cherry-picked Compounds. shares compounds with Pol eta inh-1. Pol eta primer extension, TAMRA/BHQ fluorescence, 10 min. Potency, µM, most hits filed as inhibitors. 2,600 tested, 64% active. AID 720502, 2013; note: potency is the fitted concentration of half-maximal effect
* hit, by the source's call; ? = inconclusive; . = no result given; [ ] = another dose, or the depositor's remark. Calls come from the whole dose curve; as a rule, active = well fitted curve in the direction sought with a large enough effect; inconclusive = small, poorly fitted or top-dose-only effect, or another doubt; inactive = no such curve, though single readings can be large; an effect the other way counts as inactive or inconclusive.

SMILES	WRN inhibitor	POLB inh	Pol eta inh-1	Pol iota inh	Pol kappa inh-1	FEN1 inhibitor	Pol eta inh-2	others
CCOC(=O)c1ccc(NC(=O)c2c(NCc3cccs3)sc3c2CCCCC3)cc1	.	?	79.4µM*	?	-7.9%[60.1 µM]	?	?
CC(=O)c1ccc(S(=O)(=O)Nc2ccc(-c3ccc4nnc(C)n4n3)cc2)cc1	-9.7%[11.6 µM]	28.2µM*	20µM*	-85.9%	?	0.9%	?
Cc1nnc(SCC2=C(C(=O)O)N3C(=O)C(NC(=O)COc4ccccc4)C3SC2)s1 (stereo unspecified)	?	.	10µM*	?	79.4µM*	-18.8%	37.9*	Pol kappa inh-2=?
C=C1C=CS(=O)(=O)N(Cc2ccccc2)C1	.	.	.	4.7%	-1.5%	-7.2%	.
O=C(CN1CCOCC1)NCc1ccc(F)cc1	3.3%	14.4%	-8.9%	6.0%	-1.2%	-3.4%	.
CCC(=O)c1ccc(OCC(=O)Nc2nc(-c3cccnc3)cs2)cc1	?	.	12.6µM*	12.6µM*	-30.9%	-24.8%	67.5*
Nc1nc(SCC(=O)Nc2ccc(C(F)(F)F)cc2)[nH]c(=O)c1NC(=O)c1ccc(F)c(F)c1	-12.1%	-1.4%	-6.5%	21.8%	-8.2%	-1.0%	.
COc1cccc(Cn2c(=O)c(-c3cccs3)nc3cnc(N4CCNCC4)nc32)c1	.	.	.	.	-15.2%[60.1 µM]	.	.
O=C(Nc1cccc(S(=O)(=O)Nc2ccccc2F)c1)c1ccc2ccccc2n1	-23.5%	4.0%	-4.5%	?	-11.1%	?	.
CCOc1ccccc1NC(=O)CN1C(=O)COc2ccc(S(=O)(=O)N3CCCCCC3)cc21	.	38.9%	-13.2%	10.5%	-3.3%	-7.3%	.
O=C1c2cccc3cccc(c23)C(=O)N1c1ccc2ncccc2c1	79.4µM*	31.6µM*	?	?	?	?	.	Pol kappa inh-2=?
CCN(CC)S(=O)(=O)c1ccc(S(=O)(=O)NCc2cccs2)cc1	-33.8%	39.4%	-1.7%	5.5%	-9.3%	3.4%	.
Cc1c(C(=O)N(Cc2ccc(N(C)C)cc2)CC2CCCO2)oc2ccc(Br)cc12 (stereo unspecified)	.	-24.0%	-23.4%	19.3%	-8.0%	8.0%	.
Cc1nn(-c2ccccc2)c2c1N(CCCC(=O)NCc1ccc(OC(C)C)cc1)C(=O)CS2	.	10.9%	-4.9%	10.1%	-19.2%	-14.3%	.
COc1cccc(Cn2c(=O)cnc3cnc(OC)nc32)c1	.	.	.	.	4.5%[60.1 µM]	.	.
N#Cc1c(NC(=O)COC(=O)c2ccc(O)cc2O)sc2c1CCC2	-12.3%[11.6 µM]	.	20µM*	?	79.4µM*	-11.9%	?
O=C(O)/C=C/c1ccc(S(=O)(=O)Nc2ccc3[nH]c(=O)[nH]c3c2)cc1	?	-1.4%	25.1µM*	?	-21.0%	-2.7%	?
CCC(CNc1cc(OC)cc2cccnc12)NC1CCCCC1 (stereo unspecified)	3.3%	?	-8.5%	?	-25.7%	?	.	GALK confirm=9.43µM*;GALK redox cs=3.75µM*;HEK293 tox=-19.1%
CCN(CCCCN1C(=O)c2ccccc2C1=O)c1ccc2c(c1)C(=O)N(C)C2=O	?	-19.7%	50.1µM*	15.8µM*	?	-22.6%	?
N#Cc1ccccc1CN1C(=O)c2ccccc2Sc2ccc(C(=O)OCc3ccco3)cc21	.	4.7%	-8.9%	-1.2%	-11.8%[60.1 µM]	1.5%	.
O=C(O)c1c2c(nc3ccc(S(=O)(=O)N4CCC(C(=O)NCc5ccccc5)CC4)cc13)CCCC2	-12.0%	.	-12.3%	.	.	.	.
CCS(=O)(=O)C1=NN2C(=N)/C(=C\c3ccc(OS(=O)(=O)c4ccccc4)cc3)C(=O)N=C2S1	-25.8%	?	44.7µM*	?	-32.5%	-15.7%	.	GALK confirm=37.5µM*;GALK redox cs=3.0%;HEK293 tox=4.4%
CCOc1ccc2[nH]c(=O)c(C(c3nnnn3Cc3ccco3)N3CCN(C)CC3)cc2c1 (stereo unspecified)	4.4%	1.7%	-20.2%	68.3%	8.6%	1.5%	.	GALK confirm=-5.8%;GALK redox cs=3.3%;HEK293 tox=0.5%
Cc1ccc(C)n1-c1nc(=S)[nH][nH]1	?	-1.7%	44.7µM*	?	28.2µM*	-14.1%	75.7*
O=C(O)CCC(=O)N1CCc2cc(S(=O)(=O)N3CCCCC3)ccc21	1.4%	35.1%	-6.5%	8.6%	-11.0%	-12.8%	.
CC(/C=C1\SC(=S)N(CCC(=O)Nc2cccc(C(=O)O)c2)C1=O)=C\c1ccccc1	79.4µM*	?	?	-11.8%	-13.8%	-10.6%	?	Pol kappa inh-2=?
O=C(COC(=O)c1cnccn1)Nc1ncc(Cl)cc1Cl	?	.	22.4µM*	?	-15.8%	2.4%	?
Cc1ccc(NCN2C(=O)C3C4C=CC(C4)C3C2=O)cc1 (stereo unspecified)	1.2%	16.8%	-6.0%	2.4%	-3.2%	9.3%	.
O=C1C=C(O)CC(c2ccc(Cl)c(Cl)c2)C1 (stereo unspecified)	-15.6%	-30.0%	7.8%	7.6%	-3.2%	1.2%	.
